Results filed as inconclusive are left out. The source made the active and inactive calls. Unless noted, calls follow the shape of the dose curve; as a rule, active = well fitted curve in the direction sought with a large enough effect in the repeat runs; inconclusive = weak or mixed curves; inactive = no such curve, though single readings can be large; an effect the other way counts as inactive or inconclusive.
What was measured:
[1] = qHTS assay to identify small molecule agonists or antagonists of the thyroid stimulating hormone receptor (TSHR) signaling pathway - wild type cell line counter screen (AID 1259384; calls by dose curve)
Summary of the method: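 Counter screen in untransfected Hek293: compounds (15-point titration, triplicate) plus phosphodiesterase inhibitor Ro20-1724 added after 18 h plating; 30 min RT. Intracellular cAMP via competitive d2/cryptate immunoassay, 1 h incubation.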

[2] = molecular target: Thyrotropin receptor (Homo sapiens) (UniProt P16473); test: qHTS assay to identify small molecule antagonists of the thyroid stimulating hormone receptor (TSHR) signaling pathway (AID 1259385; calls by dose curve; also: nearly all actives have a fitted effect of over 20% in size)
Summary of the method: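 Antagonist mode: compound-treated TSHR-expressing HEK293 cells were stimulated with 1.5 ng/mL TSH (final) in presence of Ro20-1724 for 30 min at RT. HTRF cAMP detection after 1 h; each compound tested at 15 concentrations, triplicate.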

[3] = qHTS assay to identify small molecule agonists of the estrogen receptor alpha (ER-alpha) signaling pathway in the presence of an antagonist - cell viability counter screen (AID 1259386);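 also: series mostly up to about 92 µM; cells exposed to compounds for 22 h at 37 °C before the viability read; nearly all actives have a fitted effect of over 30% in size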
Summary of the method: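 Read-out: CellTiter-Fluor fluorescence after 1hr reagent incubation, measured in the same wells as the luciferase readout. VM7Luc4E2 cells were exposed to 15 compound concentrations with 10.0nM ICI-182,780 for 22hr at 37C.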

[4] = molecular target: Progesterone receptor (Homo sapiens) (UniProt P06401); test: qHTS assay to identify small molecule agonists of the progesterone receptor (PR) signaling pathway (AID 1346784; calls by dose curve; also: nearly all actives have a fitted effect of over 30% in size)
Summary of the method: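 Cells (PR-UAS-bla HEK 293T, GripTite) were plated in assay medium containing 2% charcoal-stripped FBS and incubated 6 hr. Test compounds in DMSO were added for 16 hr at 37C. FRET substrate was then loaded for 2 hr at room temperature before fluorescence reading.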

[5] = molecular target: Progesterone receptor (Homo sapiens) (UniProt P06401); test: qHTS assay to identify small molecule antagonists of the progesterone receptor (PR) signaling pathway (AID 1346795; active = well fitted inhibition curve with a large enough effect in the signal ratio in the repeat runs, not every such curve was filed as active; the % refers to the signal ratio; also: potency is read from the fitted curve at half-maximal effect)
Summary of the method: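 Antagonist mode: compounds tested against 1 nM (final) promegestone stimulation in HEK293T cells expressing PR-UAS-bla reporter, 16 hr at 37C, 5% CO2; beta-lactamase activity detected via B/G FRET substrate after 2 hr at room temperature.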

[6] = qHTS assay to identify small molecule antagonists of the progesterone receptor (PR) signaling pathway - cell viability counter screen (AID 1346798); also: series mostly up to about 92 µM; nearly all actives have a fitted effect of over 50% in size
Summary of the method: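 Counter screen for cytotoxicity: viability of PR-UAS-bla HEK293T cells was measured with CellTiter-Glo luminescence following 16 hr compound exposure in the presence of R5020.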

[7] = qHTS assay to identify small molecule agonists of the progesterone receptor (PR) signaling pathway - cell viability counter screen (AID 1346799; calls by dose curve; also: nearly all actives have a fitted effect of over 45% in size; also: potency is read from the fitted curve at half-maximal effect)
Summary of the method: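 Cells (PR-UAS-bla HEK293T) are plated at 3,000/well in 2% charcoal-stripped FBS medium, rested 6 hr, dosed and incubated 16 hr at 37C. CellTiter-Glo is then added and luminescence measured after 30 min at room temperature.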

[8] = qHTS assay to identify small molecule antagonists of the TGF-beta/Smad signaling pathway - cell viability counter screen (AID 1346824); also: nearly all actives have a fitted effect of over 50% in size
Summary of the method: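 Cytotoxicity counter-screen run in the same wells as the beta-lactamase Smad reporter read: CellTiter-Glo luminescence after 30 min at room temperature. HEK 293T SBE-bla cells had 5 hr compound exposure at 37 C with TGF-beta1 (0.25 ng/mL stock).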

[9] = qHTS assay to identify small molecule agonists of the TGF-beta/Smad signaling pathway - cell viability counter screen (AID 1346829); also: top concentration of the series differs between compounds; nearly all actives have a fitted effect of over 45% in size
Summary of the method: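 Cytotoxicity counter screen: CellTiter-Glo luminescence (30 min, room temperature) measured in the SBE-bla HEK 293T reporter wells after 5 hr compound treatment at 37 C and the 2 hr substrate step.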

[10] = qHTS assay to identify small molecule agonists of the TGF-beta/Smad signaling pathway (AID 1346859; active = well fitted activation curve with a large enough effect in the signal ratio in the repeat runs, not every such curve was filed as active; the % refers to the signal ratio; also: series mostly up to about 77 µM)
Summary of the method: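 Reporter line: HEK 293T with stably integrated SBE-controlled beta-lactamase. Compound exposure lasts 5 hr at 37 C and 5% CO2; substrate loading follows for 2 hr at room temperature, with emission read at 460 and 530 nm.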

[11] = Human pregnane X receptor (PXR) small molecule agonists, qHTS cell viability counter screen (AID 1346977); also: nearly all actives have a fitted effect of over 50% in size
Summary of the method: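 Cytotoxicity counter screen run in the same wells as the PXR luciferase assay, using PXR-Luc HepG2 cells in charcoal-stripped serum medium. Viability: CellTiter-Fluor fluorescence after 24hr compound treatment.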

[12] = Caspase-3/7 induction in HepG2 cells by small molecules, qHTS assay (AID 1346978); also: nearly all actives have a fitted effect of over 15% in size
Summary of the method: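 Caspase-3/7 induction was measured by Caspase-Glo 3/7 luminescence (30 min, room temperature) after a 17 hr compound exposure of wild-type HepG2 cells seeded at 2,000 per well and pre-incubated 5 hr.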

[13] = Caspase-3/7 induction in CHO-K1 cells by small molecules, qHTS cell viability counter screen (AID 1346979); also: nearly all actives have a fitted effect of over 35% in size
Summary of the method: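 Cytotoxicity counter screen run in parallel with the caspase-3/7 assay: CHO-K1 cells, 16hr compound treatment at 37C, then CellTiter-Fluor for 1hr before fluorescence reading.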

[14] = Caspase-3/7 induction in CHO-K1 cells by small molecules, qHTS assay (AID 1346980); also: nearly all actives have a fitted effect of over 15% in size
Summary of the method: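 Luminescent Caspase-Glo 3/7 read (30min, room temperature) quantified apoptosis induction. Cells were wild-type CHO-K1, treated with compound for 17hr at 37 C and 5% CO2.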

[15] = Caspase-3/7 induction in HepG2 cells by small molecules, qHTS cell viability counter screen (AID 1346981); also: series mostly up to about 92 µM; nearly all actives have a fitted effect of over 30% in size
Summary of the method: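 Fluorescence read-out of live-cell protease activity (CellTiter-Fluor) after 1 hr with reagent. This was measured in the same wells as the caspase-3/7 luminescence, on HepG2 cells exposed to DMSO-dissolved compounds for 16 hr at 37 C.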

[16] = molecular target: Nuclear receptor subfamily 1 group I member 2 (Homo sapiens) (UniProt O75469); test: Human pregnane X receptor (PXR) small molecule agonists, qHTS assay (AID 1346982); also: nearly all actives have a fitted effect of over 35% in size; also: potency is read from the fitted curve at half-maximal effect
Summary of the method: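 HepG2 PXR-Luc reporter line, 5% charcoal-stripped FBS; 5 hr pre-incubation, compound (DMSO) 24 hr at 37 C/5% CO2; ONE-Glo 30 min RT; luminescence read-out.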

[17] = molecular target: Estrogen receptor (Homo sapiens) (UniProt P03372); test: qHTS assay to identify small molecule agonists of the estrogen receptor alpha (ER-alpha) signaling pathway in the presence of an antagonist (AID 1259383; calls by dose curve; also: top concentration of the series differs between compounds; nearly all actives have a fitted effect of over 15% in size)
Summary of the method: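 Luciferase luminescence (ONE-Glo, 30min at room temperature) measured in VM7Luc4E2 cells after 22hr compound exposure at 15 concentrations, with 10.0nM ICI-182,780 final present; cells express endogenous ER-alpha and carry four EREs upstream of luciferase.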

[18] = molecular target: Thyrotropin-releasing hormone receptor (Homo sapiens) (UniProt P34981); test: qHTS assay to identify small molecule antagonists of the thyrotropin-releasing hormone receptor (TRHR) signaling pathway (AID 1346877; active = well fitted inhibition curve with a large enough effect in the repeat runs, not every such curve was filed as active; also: series mostly up to about 51 µM)
Summary of the method: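 HEK293/TRHR cells, 18 h, 37 °C; Ca2+ dye 2 h; cpd 5 min RT; TRH 1 nM final; fluorescence read 3 min, 1 s intervals; 15 concs, triplicate.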

[19] = molecular target: Thyrotropin-releasing hormone receptor (Homo sapiens) (UniProt P34981); test: qHTS assay to identify small molecule agonists of the thyrotropin-releasing hormone receptor (TRHR) signaling pathway (AID 1346891; calls by dose curve;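 also: HEK293 cells expressing TRHR with calcium dye readout; series mostly up to about 58 µM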)
Summary of the method: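 Cells: TRHR-Hek293, seeded and incubated 18 h. Dye loading: 2 h at 37 °C. Compound added from DMSO stock by pin tool. Read-out: kinetic calcium fluorescence over 3 min.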

[20] = molecular target: Nuclear receptor subfamily 1 group I member 2 (Rattus norvegicus) (UniProt Q9R1A7); test: Rat pregnane X receptor (rPXR) activation by small molecules, qHTS assay (AID 1346983); conditions: rPXR luciferase reporter cells, One-Glo luminescence, 24 h; max activation: active compounds read high; also: nearly all actives have a fitted effect of over 20% in size; also: potency is read from the fitted curve at half-maximal effect
Summary of the method: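 Luminescent readout (One-Glo luciferase, 30 min room temperature) followed 24 hr compound treatment at 37 C of rPXR cells plated 2,000 per well and preincubated 5hr; qHTS format with compounds delivered in DMSO.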
% is scaled to controls: 0 for no effect and ±100 for the full control effect.

Chain of Thyrotropin-releasing hormone receptor (Homo sapiens) (P34981 whole entry, looked up): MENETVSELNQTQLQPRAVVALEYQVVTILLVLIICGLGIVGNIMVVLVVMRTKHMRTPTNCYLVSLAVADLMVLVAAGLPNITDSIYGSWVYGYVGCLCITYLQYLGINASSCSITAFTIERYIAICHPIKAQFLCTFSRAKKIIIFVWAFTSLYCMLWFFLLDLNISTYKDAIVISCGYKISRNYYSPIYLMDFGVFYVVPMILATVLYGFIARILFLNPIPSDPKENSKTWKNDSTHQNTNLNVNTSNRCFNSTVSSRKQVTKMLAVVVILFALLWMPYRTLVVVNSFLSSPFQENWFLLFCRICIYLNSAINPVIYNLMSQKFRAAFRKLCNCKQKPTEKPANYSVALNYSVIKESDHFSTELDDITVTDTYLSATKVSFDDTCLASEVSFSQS
Chain of Thyrotropin receptor (Homo sapiens) (P16473 whole entry, looked up): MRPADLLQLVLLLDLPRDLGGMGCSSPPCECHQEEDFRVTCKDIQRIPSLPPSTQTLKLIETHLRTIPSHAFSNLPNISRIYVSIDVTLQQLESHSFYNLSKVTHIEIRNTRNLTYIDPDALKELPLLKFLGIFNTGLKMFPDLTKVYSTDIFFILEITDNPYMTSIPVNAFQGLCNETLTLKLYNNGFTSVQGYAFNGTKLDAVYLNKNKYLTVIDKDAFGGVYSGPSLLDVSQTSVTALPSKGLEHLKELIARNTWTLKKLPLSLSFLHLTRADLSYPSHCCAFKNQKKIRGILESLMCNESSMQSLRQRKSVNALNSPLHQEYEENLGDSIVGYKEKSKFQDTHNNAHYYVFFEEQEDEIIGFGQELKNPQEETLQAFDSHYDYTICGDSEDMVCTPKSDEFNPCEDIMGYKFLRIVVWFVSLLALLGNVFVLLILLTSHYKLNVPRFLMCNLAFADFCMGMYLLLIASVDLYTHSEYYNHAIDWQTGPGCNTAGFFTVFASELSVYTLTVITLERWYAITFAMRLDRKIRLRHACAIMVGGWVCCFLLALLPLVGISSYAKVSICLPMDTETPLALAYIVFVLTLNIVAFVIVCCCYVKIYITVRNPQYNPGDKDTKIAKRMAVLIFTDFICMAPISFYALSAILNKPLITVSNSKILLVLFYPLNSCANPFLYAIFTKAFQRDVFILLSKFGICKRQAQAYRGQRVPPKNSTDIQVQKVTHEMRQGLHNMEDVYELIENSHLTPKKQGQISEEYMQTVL
Chain of Estrogen receptor (Homo sapiens) (P03372 whole entry, looked up): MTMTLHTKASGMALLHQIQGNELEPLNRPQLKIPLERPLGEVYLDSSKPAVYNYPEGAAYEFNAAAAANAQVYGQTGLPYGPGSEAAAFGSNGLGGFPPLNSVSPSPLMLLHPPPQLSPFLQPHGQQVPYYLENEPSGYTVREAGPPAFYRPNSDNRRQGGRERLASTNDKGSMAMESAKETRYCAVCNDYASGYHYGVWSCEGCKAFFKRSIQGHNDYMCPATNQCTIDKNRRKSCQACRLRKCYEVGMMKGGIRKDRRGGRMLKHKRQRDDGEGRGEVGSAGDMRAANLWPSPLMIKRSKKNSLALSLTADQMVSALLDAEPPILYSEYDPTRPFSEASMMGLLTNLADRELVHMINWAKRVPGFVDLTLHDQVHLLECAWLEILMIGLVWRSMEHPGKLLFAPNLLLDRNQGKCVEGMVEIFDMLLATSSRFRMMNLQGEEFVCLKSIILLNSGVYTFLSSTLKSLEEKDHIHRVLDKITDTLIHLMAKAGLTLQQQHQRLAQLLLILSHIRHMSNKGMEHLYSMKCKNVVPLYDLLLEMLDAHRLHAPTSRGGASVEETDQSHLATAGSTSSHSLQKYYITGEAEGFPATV
Chain of Progesterone receptor (Homo sapiens) (P06401 whole entry, looked up): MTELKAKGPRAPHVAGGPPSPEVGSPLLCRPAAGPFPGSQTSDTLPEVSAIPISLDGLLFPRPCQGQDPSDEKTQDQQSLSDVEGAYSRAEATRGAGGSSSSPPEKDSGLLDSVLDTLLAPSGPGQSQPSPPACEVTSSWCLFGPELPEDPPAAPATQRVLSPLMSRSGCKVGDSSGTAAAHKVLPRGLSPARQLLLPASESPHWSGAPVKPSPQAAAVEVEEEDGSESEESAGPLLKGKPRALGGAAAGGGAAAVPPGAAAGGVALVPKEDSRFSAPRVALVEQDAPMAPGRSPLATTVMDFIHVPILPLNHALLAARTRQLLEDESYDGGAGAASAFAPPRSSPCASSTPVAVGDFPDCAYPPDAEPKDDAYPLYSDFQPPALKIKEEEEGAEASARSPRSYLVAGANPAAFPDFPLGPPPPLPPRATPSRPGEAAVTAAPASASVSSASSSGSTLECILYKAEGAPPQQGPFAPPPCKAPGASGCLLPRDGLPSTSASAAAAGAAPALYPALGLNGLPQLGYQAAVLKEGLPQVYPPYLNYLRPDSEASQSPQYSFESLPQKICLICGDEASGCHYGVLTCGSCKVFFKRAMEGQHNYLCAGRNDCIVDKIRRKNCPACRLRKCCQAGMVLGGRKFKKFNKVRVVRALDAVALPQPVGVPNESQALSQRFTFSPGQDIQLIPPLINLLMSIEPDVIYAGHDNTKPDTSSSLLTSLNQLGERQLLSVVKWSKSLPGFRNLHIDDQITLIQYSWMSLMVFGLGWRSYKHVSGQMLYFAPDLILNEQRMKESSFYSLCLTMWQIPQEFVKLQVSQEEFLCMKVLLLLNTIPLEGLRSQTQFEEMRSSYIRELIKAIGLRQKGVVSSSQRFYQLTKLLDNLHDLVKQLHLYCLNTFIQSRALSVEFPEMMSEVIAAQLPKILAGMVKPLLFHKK
Chain of Nuclear receptor subfamily 1 group I member 2 (Homo sapiens) (O75469 whole entry, looked up): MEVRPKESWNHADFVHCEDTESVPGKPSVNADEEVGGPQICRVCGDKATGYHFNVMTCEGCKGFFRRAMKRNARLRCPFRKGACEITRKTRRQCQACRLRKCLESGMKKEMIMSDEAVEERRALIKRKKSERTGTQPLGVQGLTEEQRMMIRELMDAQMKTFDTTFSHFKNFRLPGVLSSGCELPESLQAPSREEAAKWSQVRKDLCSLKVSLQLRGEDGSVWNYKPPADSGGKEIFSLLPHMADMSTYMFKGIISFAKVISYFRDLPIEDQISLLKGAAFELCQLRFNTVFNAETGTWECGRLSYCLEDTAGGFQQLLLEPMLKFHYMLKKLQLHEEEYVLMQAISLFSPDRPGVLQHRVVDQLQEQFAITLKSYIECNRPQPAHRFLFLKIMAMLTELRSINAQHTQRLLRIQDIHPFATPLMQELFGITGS
Chain of Nuclear receptor subfamily 1 group I member 2 (Rattus norvegicus) (Q9R1A7 whole entry, looked up): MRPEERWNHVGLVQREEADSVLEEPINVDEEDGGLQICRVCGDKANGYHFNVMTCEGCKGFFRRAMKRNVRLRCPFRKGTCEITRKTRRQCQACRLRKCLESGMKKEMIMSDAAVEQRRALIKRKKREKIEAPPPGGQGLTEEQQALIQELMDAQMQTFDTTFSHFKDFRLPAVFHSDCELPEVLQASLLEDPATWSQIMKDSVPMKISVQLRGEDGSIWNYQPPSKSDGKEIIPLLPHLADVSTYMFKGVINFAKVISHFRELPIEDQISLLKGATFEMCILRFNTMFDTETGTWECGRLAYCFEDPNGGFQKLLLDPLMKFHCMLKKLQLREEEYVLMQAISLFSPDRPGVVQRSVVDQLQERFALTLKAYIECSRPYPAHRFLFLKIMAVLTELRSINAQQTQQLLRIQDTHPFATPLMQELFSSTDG

CCOC(=O)CC
inactive: outcome [1] | outcome [2] | outcome [3] | Potency [4] | Potency [5] | outcome [6] | Potency [7] | outcome [8] | outcome [9] | outcome [10] | outcome [11] | outcome [12] | Potency [13] | outcome [14] | outcome [15] | Potency [16]

CC/C=C\CCCCCCCCCCOC(C)=O
inactive: outcome [1] | outcome [2] | outcome [3] | Potency [4] | Potency [5] | outcome [6] | Potency [7] | outcome [8] | outcome [10] | outcome [11] | outcome [12] | Potency [13] | outcome [14] | outcome [15]

CCCCCCCC(=O)N(C)C
inactive: Potency [17] | outcome [3] | Potency [5] | outcome [6] | Potency [7] | outcome [9] | outcome [10] | outcome [18] | Potency [19] | outcome [11] | outcome [12] | Potency [13] | outcome [14] | outcome [15]

CCc1ncc(C)[nH]1
inactive: outcome [1] | outcome [2] | outcome [3] | Potency [4] | Potency [5] | outcome [6] | Potency [7] | outcome [8] | outcome [9] | outcome [10] | outcome [18] | outcome [11] | outcome [12] | Potency [13] | outcome [14] | outcome [15] | Potency [16]

CCCCCC(CC)OC(=O)CCCOc1ccc(Cl)cc1Cl (centres undefined)
inactive: outcome [1] | outcome [2] | outcome [3] | Potency [4] | Potency [5] | outcome [6] | Potency [7] | outcome [8] | outcome [9] | outcome [10] | outcome [18] | Potency [19] | outcome [11] | outcome [12] | Potency [13] | outcome [14] | Potency [16]

COc1ccc2cc(CCC(C)=O)ccc2c1
inactive: outcome [1] | outcome [2] | outcome [3] | Potency [4] | outcome [6] | outcome [9] | outcome [10] | outcome [11] | outcome [12] | Potency [13] | outcome [14] | outcome [15]
active: Potency [5] 13.3 µM | Potency [16] 10.6 µM | Potency [20] 8.91 µM

Cc1ccc(O)c([N+](=O)[O-])c1
inactive: Potency [17] | outcome [3] | Potency [5] | outcome [8] | outcome [9] | outcome [10] | outcome [18] | outcome [11] | outcome [12] | Potency [13] | outcome [14] | outcome [15] | Potency [16]
active: Potency [7] 24.6 µM

Nc1ccc(C(=O)NCC(=O)O)cc1
inactive: Potency [17] | outcome [3] | Potency [5] | outcome [6] | Potency [7] | outcome [8] | outcome [9] | outcome [10] | outcome [11] | outcome [12] | Potency [13] | outcome [14] | outcome [15] | Potency [16] | max activation [20] -2.15%

CCN(CC)CC
inactive: outcome [1] | outcome [2] | outcome [3] | Potency [4] | Potency [5] | Potency [7] | outcome [8] | outcome [9] | outcome [10] | outcome [18] | Potency [19] | outcome [11] | outcome [12] | Potency [13] | outcome [14] | outcome [15] | Potency [16]
